# TIM10 inh: growth inhibitors of isogenic TIM10 control yeast, primary screen, counter-screen for tim10-1 yeast inhibitor project, luminescence, uHTS; S. cerevisiae TIM10 strain growth, BacTiter-Glo luminescence, 24 h; inhibition, % at 10 µM; hit rate 1.4% among 330,000;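 active = inhibition of 40% or more at the single tested concentration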;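 also: wild-type TIM10 isogenic control strain grown at permissive 25 °C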
# PfHsp90 set2: growth inhibition of PfHsp90-expressing yeast, primary screen, antimalarial PfHsp90 inhibitor project, S. cerevisiae, BacTiter-Glo luminescence, single point, set 2 | inhibition, % at 9.4 µM | hit rate 0.32% among 310,000 | AID 504621, 2011 | BacTiter-Glo ATP, 48 h; yeast lacking PDR1 and PDR3 efflux regulators;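 active = every replicate shows inhibition above about 80%, whatever the replicate mean, limit read from the data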;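 also: 0% = DMSO neutral controls and 100% = 20 µM radicicol positive controls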
# tim10-1 inh: growth inhibitors of tim10-1 mutant yeast, primary screen, luminescence, uHTS. hit rate 2.2% among 330,000. S. cerevisiae tim10-1 ts strain growth, BacTiter-Glo, 24 h. AID 463190, 2010. inhibition, % at 20 µM;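 active = inhibition of at least 40%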;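 also: mutant grown at 25 °C; 0% = DMSO wells with yeast and 100% = wells holding no yeast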
# tim23-1 inh: growth inhibitors of tim23-1 mutant yeast, primary screen, luminescence, uHTS; S. cerevisiae tim23-1 growth, BacTiter-Glo luminescence, 24 h; inhibition, % at 20 µM; hit rate 1.3% among 330,000; AID 463212, 2010;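 active = growth inhibition of the mutant yeast at or above 50%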;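 also: temperature-sensitive mutant grown at 25 °C; plate controls were DMSO-treated mutant yeast for no effect and medium wells lacking yeast for full effect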
# Beta2AR agonist: beta2AR agonists driving receptor internalization, primary screen, cell-based, FAP fluorogen, flow cytometry. Beta-2 adrenergic receptor (Homo sapiens), P07550. Am2.2-beta2AR cells. response, % (no concentration beside the values). hit rate 0.43% among 340,000. AID 504454, 2011;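 active = response above a set limit, near 3 SD of response in nonfluorescent compounds, cut at about 42% in these data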
# Target sequence (P07550 whole entry, looked up): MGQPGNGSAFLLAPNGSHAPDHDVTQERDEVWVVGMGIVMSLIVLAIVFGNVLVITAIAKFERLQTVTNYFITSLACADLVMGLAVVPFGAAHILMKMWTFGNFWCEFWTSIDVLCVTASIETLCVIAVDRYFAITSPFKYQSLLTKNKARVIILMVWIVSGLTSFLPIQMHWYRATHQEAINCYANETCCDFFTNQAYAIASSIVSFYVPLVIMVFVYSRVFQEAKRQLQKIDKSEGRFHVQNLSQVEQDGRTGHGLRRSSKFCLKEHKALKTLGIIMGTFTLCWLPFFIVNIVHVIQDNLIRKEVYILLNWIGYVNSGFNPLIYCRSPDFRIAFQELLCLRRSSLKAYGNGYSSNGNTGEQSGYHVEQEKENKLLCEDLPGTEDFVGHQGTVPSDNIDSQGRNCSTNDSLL
# tim10-1 confirm: growth inhibitors of tim10-1 mutant yeast, confirmation, single concentration, luminescence, S. cerevisiae; S. cerevisiae tim10-1 ts strain growth, BacTiter-Glo, 24 h; hit rate 56% among 7,400; inhibition, % at 20 µM; shares compounds with tim10-1 inh;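 active = inhibition of yeast growth at or above a set limit in either of two repeat tests at 20 µM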;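 also: tim10-1 mutant grown at permissive 25 °C to find synthetic lethal compounds; 0% = DMSO yeast wells and 100% = medium wells without yeast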
# The depositor's hits bear a star; nt = not tested or not shown. Sampled rows, rich in hits. Any-hit rate of the full collection: about 3.8%.
SMILES,TIM10 inh,PfHsp90 set2,tim10-1 inh,tim23-1 inh,Beta2AR agonist,tim10-1 confirm
COc1ccccc1C(=O)NCCC(=O)NC1CCC(C)CC1 (stereo not given),6,-7,17,20,5,nt
N/C(=N\OC(=O)/C=C/c1ccccc1Cl)c1cccnc1,4,nt,14,12,3,nt
Cc1nc2ccccc2c(=O)n1NC(=O)Cc1ccc(Br)cc1,4,nt,3,2,4,nt
CN(C)CCCN(C(=O)c1ccc(S(=O)(=O)N2CCc3ccccc32)cc1)c1nc2ccc(F)cc2s1,15,-3,40,22,17,26
CC(=O)CCc1ccc(OCC(=O)Nc2cccc(S(=O)(=O)N(C)c3ccccc3)c2)cc1,10,15,23,5,9,nt
CCN(C[C@H]1N[C@@](Cc2ccccc2)(C(=O)OC)[C@H]2C(=O)N(Cc3ccccc3)C(=O)[C@@H]12)C(=O)Nc1ccc(C)cc1,8,3,16,18,6,nt
COc1ccc(OCC(O)CNC(C)c2ccccc2)cc1 (stereo not given),-18,21,42*,18,-9,2
COc1ccc(-c2sc3ccccc3c2-c2ccc(OCCN(C)C)cc2)cc1,-11,41,14,3,18,nt
COc1ccc(C(=O)O/N=C(/c2ccccc2)c2ccncc2)cc1OC,35,13,14,29,-7,nt
Cc1ccc2c(nc3s/c(=C\c4ccc(-c5ccccc5C(=O)O)o4)c(=O)n32)c1C,33,-46,46*,47,-107,18
Cc1onc(-c2ccccc2Cl)c1C(=O)N1CCN(c2nc3ccccc3s2)CC1,33,2,49*,32,2,29
CCc1nnc(N/N=C/c2ccc(N3CCC(C)CC3)c([N+](=O)[O-])c2)n1N,36,-47,48*,31,-1,42*
CCN(CC)c1ccc(S(=O)(=O)N2CCCCC2)cc1NC(=O)CSCc1c(C)noc1C,nt,2,nt,nt,7,nt
O=C1CC(=C2c3ccccc3-c3ccccc32)C(=O)N1CCN1CCN(c2cccc(Cl)c2)CC1,0,-53,41*,10,4,24
Cc1ccc(-c2nnc(N3CCN(C(=O)COc4ccccc4)CC3)c3ccccc23)cc1,7,-38,15,23,4,nt
Cc1cc(NC(=O)CN2C(=O)NC(c3ccccc3)(c3ccc(C)c(C)c3)C2=O)no1 (stereo not given),5,1,11,13,14,nt
Cc1ccc(NC(=O)c2ccc(Cl)c(N3C(=O)C=CC3=O)c2)cc1,27,124*,68*,13,25,79*
O=C(NNc1cc(Cl)ccc1Cl)c1cccs1,-7,-22,8,14,9,nt
CC(C)CCN(C(=O)Nc1ccccc1)C(C)c1cccs1 (stereo not given),23,nt,43*,34,-3,31*
COc1ccc(N2CCN(Cc3nc(N)nc(N4CCCc5ccccc54)n3)CC2)cc1,16,1,40*,22,32,15
COc1cccc(CNC(=O)CCNC(=O)C2CCN(S(=O)(=O)c3ccccc3)CC2)c1,0,10,-1,-6,-4,nt
CCCCn1c(N)c(N(CCC(C)C)C(=O)C2CCCN(C(=O)c3ccc(Cl)cc3)C2)c(=O)[nH]c1=O (stereo not given),-4,9,-1,10,-3,nt
CCN(CC(=O)Nc1cc(Cl)ccc1C)C(=O)CCS(=O)(=O)c1ccc(C)cc1,9,nt,7,14,-5,nt
Cc1cc(C)cc(-n2ncc3c2CCCC3NC(=O)c2csnn2)c1 (stereo not given),17,-4,41*,42,-4,27
CCCn1c(C)nc2c(c1=O)c1nc3ccccc3nc1n2CCC1=CCCCC1,7,nt,49*,39,24,-2
SMILES,TIM10 inh,PfHsp90 set2,tim10-1 inh,tim23-1 inh,Beta2AR agonist,tim10-1 confirm
CCOC(=O)CSc1nc(C2CC2)nc2ccccc12,20,-11,40*,29,-6,3
Cc1cc(NCC2CCCO2)n2c(nc3ccccc32)c1C#N (stereo not given),22,8,37,26,-1,nt
O=C(Nc1cccc(-c2cccc(F)c2)c1)C1CCN(Cc2ccc(CO)o2)CC1,4,6,0,-7,13,nt
COc1ccc(/C=C/C(=O)c2cc(F)ccc2OC(=O)c2ccccc2C)cc1OC,20,-15,41*,30,25,20
CC(=O)c1ccccc1OCCCCN1CCCCC1,3,11,-13,0,-10,nt
Nc1c(C(=O)CSc2nc(-c3ccccc3)cs2)c(=O)[nH]c(=O)n1C1CC1,-2,-10,3,7,-6,nt
CCCOC(=O)c1ccc(Oc2c(-c3ccc(O)cc3O)n[nH]c2C)cc1,21,-40,55*,-111,13,9
COc1ccc(CN(C2CCCC2)S(=O)(=O)c2ccc(-n3cnnn3)cc2)cc1,34,-17,40*,34,-17,35*
Cc1ccc(N=Nc2c(O)n(CN3CCOCC3)c3ccccc23)cc1,30,nt,44*,13,4,32*
CCOC(=O)CC(=O)CSc1nc2cc(C)ccc2cc1C,34,2,44*,42,-6,27
CCCCCCCCCCCCC/C=C/[C@@H](O)[C@@H](N)CO,22,21,44*,35,25,1
CCc1ccc(OCC(=O)Nc2ccc(S(=O)(=O)N3CCOCC3)cc2)cc1,16,nt,40,31,-5,33*
O=C(/C=C/c1cccs1)Nc1cccc(NC(=O)/C=C/c2cccs2)n1,31,-16,40*,35,40,11
COc1ccccc1CNS(=O)(=O)CCNCc1ccco1,nt,8,nt,nt,-4,nt
N/C(=N\OC(=O)c1ccc(F)cc1)c1ccc(Br)cc1,34,nt,57*,29,0,46*
CN(C)C(=S)NC(=S)Nc1ccc2ccccc2c1,nt,-154,nt,nt,-1,nt
O=C(Cc1ccc(F)cc1)N[C@@H]1c2ccccc2CC[C@@H]1OCc1ccccc1,-20,-1,-2,14,-2,nt
N#Cc1cc([N+](=O)[O-])ccc1NC(=O)COC(=O)CCC1CCCCC1,17,nt,45*,33,nt,37*
COc1ccc(N2C(=S)N=C(Nc3cccc(C)c3)C23CCCCC3)cc1,-4,-4,19,10,2,nt
Cc1ccc(SCCNC(=S)Nc2cc(C)ccc2C)cc1,32,5,43*,14,-2,12
Cc1cc(C)nc(SC2=CS(=O)(=O)c3ccccc32)n1,28,38,15,21,1,nt
Cc1cccc(/C=N/n2c(COc3ccccc3)n[nH]c2=S)c1,36,-20,43*,41,-16,37*
CCOC(=O)Cc1cc(-c2ccc(O)cc2)nc2ccc3ccccc3c12,19,-20,42*,22,4,24
